PubChem BioAssay AID1159580 (chemical genetic matrix, 2015)
Values joined by “and” are separate entries in the source; they are usually repeats but may differ in a detail not shown here. Equal values may be shown once. About 2,000 (36%) of roughly 5,500 compounds were called active. Roughly 18% stayed inconclusive and do not appear here. Rule as the data show it: active = normalized growth mostly below about 0.91 (no sharp cut-off); inconclusive = no clear call, values can overlap the other calls; inactive = mostly above about 0.92. The list shows a part of the results.

Assay: chemical genetic growth profiling, strain panel (AID 1159580);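 also: tested at 20 µM; growth read once vehicle control cultures reached saturation at 30 °C; 1 = growth at the plate median or of vehicle wells; lower values mean less growth of the strain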
Settings: growth OD
[1] = S. cerevisiae deletion strains, locus YAL013W, strain DEP1, active compounds read low
[2] = S. cerevisiae deletion strains, locus YBR229C, strain ROT2, active compounds read low
[3] = S. cerevisiae deletion strains, locus YDL101C, strain DUN1, active compounds read low
[4] = S. cerevisiae deletion strains, locus YDL134C, strain PPH21, active compounds read low
[5] = S. cerevisiae deletion strains, locus YDR150W, strain NUM1, active compounds read low
[6] = S. cerevisiae deletion strains, locus YEL061C, strain CIN8, active compounds read low
[7] = S. cerevisiae deletion strains, locus YGR078C, strain PAC10, active compounds read low
[8] = S. cerevisiae deletion strains, locus YGR229C, strain SMI1, active compounds read low
[9] = S. cerevisiae deletion strains, locus YHR030C, strain SLT2, active compounds read low
[10] = S. cerevisiae deletion strains, locus YJR043C, strain POL32, active compounds read low
[11] = S. cerevisiae deletion strains, locus YJR075W, strain HOC1, active compounds read low
[12] = S. cerevisiae deletion strains, locus YKL190W, strain CNB1, active compounds read low
[13] = S. cerevisiae deletion strains, locus YLR039C, strain RIC1, active compounds read low
[14] = S. cerevisiae deletion strains, locus YLR262C, strain YPT6, active compounds read low
[15] = S. cerevisiae deletion strains, locus YMR263W, strain SAP30, active compounds read low
[16] = S. cerevisiae deletion strains, locus YMR307W, strain GAS1, active compounds read low
[17] = S. cerevisiae deletion strains, locus YNL128W, strain TEP1, active compounds read low
[18] = S. cerevisiae deletion strains, locus YNL153C, strain GIM3, active compounds read low
[19] = S. cerevisiae deletion strains, locus YNL322C, strain KRE1, active compounds read low
[20] = S. cerevisiae deletion strains, locus YOL006C, strain TOP1, active compounds read low
[21] = S. cerevisiae deletion strains, locus YPL055C, strain LGE1, active compounds read low
[22] = S. cerevisiae deletion strains, locus YPL241C, strain CIN2, active compounds read low

Measured: normalized growth

CC(=O)N[C@@H]1[C@@H](C(O)[C@H](O)CO)O[C@](O)(C(=O)O)C[C@@H]1O (stereo partly drawn)
inactive: [1] 1.01 | S. cerevisiae deletion strains, locus YBR021W, strain FUR4, active compounds read low 1.02 | [2] 1 | S. cerevisiae deletion strains, locus YCL029C, strain bik1, active compounds read low 0.997 | S. cerevisiae deletion strains, locus YDL035C, strain GPR1, active compounds read low 1.01 | S. cerevisiae deletion strains, locus YDL074C, strain BRE1, active compounds read low 1.04 | [3] 1.03 | [4] 1 | S. cerevisiae deletion strains, locus YDL185W, strain tfp1, active compounds read low 1.02 | S. cerevisiae deletion strains, locus YDL192W, strain arf1, active compounds read low 0.999 | S. cerevisiae deletion strains, locus YDR101C, strain arx1, active compounds read low 1 | [5] 1 | S. cerevisiae deletion strains, locus YDR162C, strain NBP2, active compounds read low 1.02 | S. cerevisiae deletion strains, locus YDR318W, strain mcm21, active compounds read low 1.01 | S. cerevisiae deletion strains, locus YDR388W, active compounds read low 1.01 | S. cerevisiae deletion strains, locus YDR502C, strain sam2, active compounds read low 0.998 | [6] 1 | S. cerevisiae deletion strains, locus YER110C, active compounds read low 1 | S. cerevisiae deletion strains, locus YER155C, strain BEM2, active compounds read low 1 | S. cerevisiae deletion strains, locus YER167W, strain BCK2, active compounds read low 1 | S. cerevisiae deletion strains, locus YGL078C, strain dbp3, active compounds read low 0.982 | S. cerevisiae deletion strains, locus YGL086W, strain mad1, active compounds read low 1 | S. cerevisiae deletion strains, locus YGL248W, strain PDE1, active compounds read low 1.01 | [7] 1.03 | S. cerevisiae deletion strains, locus YGR135W, strain pre9, active compounds read low 1.01 | [8] 1.02 | S. cerevisiae deletion strains, locus YGR252W, strain gcn5, active compounds read low 0.958 | [9] 0.998 and 1.01 | S. cerevisiae deletion strains, locus YHR079C, strain IRE1 (second series), active compounds read low 1.01 | S. cerevisiae deletion strains, locus YHR079C, strain IRE1, active compounds read low 1 | S. cerevisiae deletion strains, locus YHR094C, strain hxt1, active compounds read low 1.01 | S. cerevisiae deletion strains, locus YHR129C, strain ARP1, active compounds read low 1.02 | S. cerevisiae deletion strains, locus YHR200W, strain rpn10, active compounds read low 1.01 | S. cerevisiae deletion strains, locus YIL066C, strain RNR3, active compounds read low 1.02 | S. cerevisiae deletion strains, locus YIL073C, strain SPO22, active compounds read low 1.02 | S. cerevisiae deletion strains, locus YIL125W, strain kgd1, active compounds read low 0.993 | S. cerevisiae deletion strains, locus YIR030C, strain dcg1, active compounds read low 0.999 | S. cerevisiae deletion strains, locus YJL095W, strain BCK1, active compounds read low 1.06 and 0.995 | S. cerevisiae deletion strains, locus YJL134W, strain LCB3, active compounds read low 1.01 | S. cerevisiae deletion strains, locus YJL168C, strain set2, active compounds read low 1.01 | S. cerevisiae deletion strains, locus YJL187C, strain SWE1 (second series), active compounds read low 1.04 | [10] 1.04 | S. cerevisiae deletion strains, locus YJR066W, strain TOR1, active compounds read low 0.916 | [11] 1.02 | S. cerevisiae deletion strains, locus YKL009W, strain mrt4, active compounds read low 1.02 | S. cerevisiae deletion strains, locus YKL068W, active compounds read low 0.998 | S. cerevisiae deletion strains, locus YKL085W, strain MDH1 (second series), active compounds read low 1 | S. cerevisiae deletion strains, locus YKL085W, strain MDH1, active compounds read low 1 | [12] 1.01 | S. cerevisiae deletion strains, locus YKR001C, strain vps1, active compounds read low 1.01 | [13] 1.02 | S. cerevisiae deletion strains, locus YLR058C, strain SHM2, active compounds read low 1.01 | S. cerevisiae deletion strains, locus YLR102C, strain apc9, active compounds read low 1.01 | S. cerevisiae deletion strains, locus YLR113W, strain HOG1, active compounds read low 1.05 | [14] 1.03 | S. cerevisiae deletion strains, locus YLR268W, strain sec22, active compounds read low 1.07 | S. cerevisiae deletion strains, locus YLR330W, strain CHS5, active compounds read low 1 | S. cerevisiae deletion strains, locus YLR342W, strain FKS1 (second series), active compounds read low 1.02 | S. cerevisiae deletion strains, locus YLR371W, strain rom2, active compounds read low 1.01 | S. cerevisiae deletion strains, locus YLR418C, strain cdc73, active compounds read low 1.01 | S. cerevisiae deletion strains, locus YML016C, strain PPZ1, active compounds read low 1.01 | S. cerevisiae deletion strains, locus YML032C, strain rad52, active compounds read low 1.05 | S. cerevisiae deletion strains, locus YML124C, strain tub3, active compounds read low 0.997 | S. cerevisiae deletion strains, locus YMR078C, strain ctf18, active compounds read low 1.01 | S. cerevisiae deletion strains, locus YMR223W, strain ubp8, active compounds read low 0.975 | [15] 1.02 | [16] 1.01 | S. cerevisiae deletion strains, locus YNL067W, strain RPL9B, active compounds read low 1.05 | [17] 1.03 | [18] 1.04 | S. cerevisiae deletion strains, locus YNL183C, strain NPR1, active compounds read low 0.913 | S. cerevisiae deletion strains, locus YNL233W, strain BNI4, active compounds read low 1.03 | S. cerevisiae deletion strains, locus YNL250W, strain rad50, active compounds read low 0.999 | S. cerevisiae deletion strains, locus YNL271C, strain bni1, active compounds read low 1.01 | S. cerevisiae deletion strains, locus YNL298W, strain CLA4, active compounds read low 0.994 | S. cerevisiae deletion strains, locus YNL307C, strain MCK1, active compounds read low 1 | [19] 1 | S. cerevisiae deletion strains, locus YNR052C, strain pop2, active compounds read low 1.01 | [20] 1.15 | S. cerevisiae deletion strains, locus YOL012C, strain htz1 1.02 | S. cerevisiae deletion strains, locus YOL147C, strain pex11, active compounds read low 1 | S. cerevisiae deletion strains, locus YOR061W, strain CKA2, active compounds read low 1.01 | S. cerevisiae deletion strains, locus YOR069W, strain VPS5, active compounds read low 1.01 | S. cerevisiae deletion strains, locus YOR136W, strain idh2, active compounds read low 0.986 | S. cerevisiae deletion strains, locus YOR144C, strain elg1, active compounds read low 0.994 | S. cerevisiae deletion strains, locus YOR184W, strain ser1, active compounds read low 0.994 | S. cerevisiae deletion strains, locus YOR231W, strain MKK1, active compounds read low 0.996 | S. cerevisiae deletion strains, locus YOR316C, strain cot1, active compounds read low 1.01 | [21] 1.02 | [22] 1.01 | S. cerevisiae deletion strains, locus YPL256C, strain CLN2, active compounds read low 0.99 | S. cerevisiae deletion strains, locus YPR119W, strain clb2, active compounds read low 1 | S. cerevisiae deletion strains, locus YPR141C, strain kar3, active compounds read low 0.999 | S. cerevisiae deletion strains, locus YPR163C, strain tif3, active compounds read low 1.01 | S. cerevisiae deletion strains, locus YPR167C, strain met16, active compounds read low 1 | S. cerevisiae deletion strains, strain wtn01, active compounds read low 1.01 | S. cerevisiae strains, strain wild type, active compounds read low 1.01

Cc1ccc(Cl)cc1NC(=S)NCCO
inactive: [1] 1.01 | [2] 1.01 | [3] 1.01 | [4] 0.996 | [5] 1 | [6] 1.02 | [7] 1.02 | [8] 0.999 | [9] 1.02 | S. cerevisiae deletion strains, locus YHR087W, strain rtc3, active compounds read low 1.01 | S. cerevisiae deletion strains, locus YJL187C, strain SWE1, active compounds read low 1.01 | [10] 0.993 | [11] 0.992 | [12] 1 | [13] 1.02 | S. cerevisiae deletion strains, locus YLR058C, strain SHM2 (second series), active compounds read low 1.01 | S. cerevisiae deletion strains, locus YLR085C, strain ARP6, active compounds read low 1 | [14] 1.01 | S. cerevisiae deletion strains, locus YML094W, strain GIM5, active compounds read low 1.05 | S. cerevisiae deletion strains, locus YMR219W, strain ESC1, active compounds read low 1 | [15] 0.989 | [16] 0.95 | [17] 1.02 | [18] 1.01 | S. cerevisiae deletion strains, locus YNL298W, strain CLA4 (second series), active compounds read low 1.03 | [19] 1 | S. cerevisiae deletion strains, locus YNR030W, strain Alg12, active compounds read low 0.96 | [20] 1.03 | [21] 1.02 | [22] 1 | S. cerevisiae deletion strains, locus YPR135W, strain CTF4, active compounds read low 1.11
